Laboratory results: PubChem BioAssay (NCATS)
Inconclusive results are not listed. Calls of active or inactive are those of the source. Calls follow the shape of the dose curve; as a rule, active = well fitted inhibition curve with a large enough effect; inconclusive = small, poorly fitted or top-dose-only effect; inactive = flat fitted curve, though single readings scatter.

system: MKL-1; experiment: qHTS assay to identify novel small-molecules to repurpose for Merkel cell carcinoma treatment (AID 1296009); settings: MCC and control cell lines, CellTiter-Glo viability, 72 h; series mostly up to 46 µM; activity change, negative = cytotoxicity: at the top concentration; also: nearly all actives have a fitted effect of over 60% in size
Outline: (§1)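 Viability readout: ATP luminescence (CellTiter-Glo) after 72 hr drug exposure at 37 degree celsius. Dose-response format was 8 points for NPC and 11 points for MIPE; data normalized to in-plate controls.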
% is scaled to controls: 0 for no effect and ±100 for the full control effect; potency is read from the fitted curve at half-maximal effect.

Compound	activity change, negative = cytotoxicity	Potency
CCn1cc(C(=O)O)c(=O)c2cc3c(cc21)OCO3	-11% [at 16.1 µM] (inactive)	–
Cc1scc2c1N(C(=O)CN1CCN(C)CC1)c1ccccc1NC2=O	7.01% (inactive)	–
C[N+](C)(C)CCOC(N)=O	12.2% (inactive)	–
CC(=O)OC(C)C[N+](C)(C)C (stereo unspecified)	-5.98% (inactive)	–
NC(Cc1ccc(Cl)cc1)C(=O)O (stereo unspecified)	8.15% [at 0.597 µM] (inactive)	–
FC(F)(F)c1ccccc1-n1ccnc1	5.32% (inactive)	–
O=C(O)CN(CCOCCOCCN(CC(=O)O)CC(=O)O)CC(=O)O	14.4% [at 0.597 µM] (inactive)	–
CC(=O)[C@]1(O)Cc2c(O)c3c(c(O)c2[C@@H](O[C@H]2C[C@H](N)[C@H](O)[C@H](C)O2)C1)C(=O)c1ccccc1C3=O	–	119 nM (active)
CCN1CCC[C@H]1CNC(=O)c1c(O)c(Cl)cc(Cl)c1OC	17.3% (inactive)	–
CCCN(CCC)C(=O)C(CCC(=O)O)NC(=O)c1ccccc1 (stereo unspecified)	12.1% (inactive)	–
C[n+]1cc2c3c(ccc2c2ccc4cc5c(cc4c21)OCO5)OCO3	–	1460 nM (active)
O=C(O)CN(CCN(CC(=O)O)CC(=O)O)CCN(CC(=O)O)CC(=O)O	10.2% [at 16.1 µM] (inactive)	–
CN=C(NC#N)NCCSCc1nc[nH]c1C	7.4% (inactive)	–
NC/C=C/C(=O)O	2.22% (inactive)	–
Cc1ccc(/C(=C\CN2CCCC2)c2ccccn2)cc1	-1.96% (inactive)	–
CCCN(CCC)CCc1cccc2c1CC(=O)N2	10.7% (inactive)	–
NC(=O)c1ncn([C@@H]2O[C@H](CO)[C@@H](O)[C@H]2O)c1O	14% (inactive)	–
O=C(O)CP(=O)(O)O	3.31% (inactive)	–
NCCCNCCSP(=O)(O)O	15.3% [at 9.22 µM] (inactive)	–
Brc1c(NC2=NCCN2)ccc2nccnc12	-22.3% (inactive)	–

system: MKL-2; experiment: as above; settings: MCC and control cell lines, CellTiter-Glo viability, 72 h; series mostly up to 46 µM; activity change, negative = cytotoxicity: at the top concentration
Outline: as §1

Compound	activity change, negative = cytotoxicity	Potency
CCN1CCc2nc(N)oc2CC1	-8.65% (inactive)	–
CCn1cc(C(=O)O)c(=O)c2cc3c(cc21)OCO3	-7.39% [at 16.1 µM] (inactive)	–
CCc1c(C)[nH]c2c1C(=O)C(CN1CCOCC1)CC2 (stereo unspecified)	–	9.44 µM (active)
Cc1scc2c1N(C(=O)CN1CCN(C)CC1)c1ccccc1NC2=O	4.97% (inactive)	–
CC(C)(C)NCC(O)c1cc(O)cc(O)c1 (stereo unspecified)	10.6% (inactive)	–
CC1=C(C)C(=O)C(CCCCC#CCCCC#CCO)=C(C)C1=O	–	26.6 µM (active)
C[N+](C)(C)CCOC(N)=O	14.3% (inactive)	–
NC(=O)c1cn(Cc2c(F)cccc2F)nn1	27.4% (inactive)	–
NC(Cc1ccc(Cl)cc1)C(=O)O (stereo unspecified)	20% [at 0.597 µM] (inactive)	–
FC(F)(F)c1ccccc1-n1ccnc1	11% (inactive)	–
CCCCNc1ccc(C(=O)OCCN(C)C)cc1	22% (inactive)	–
O=C(O)CCCCCCCC(=O)O	-7.41% (inactive)	–
CCN(CC)CCNC(=O)c1cc(S(C)(=O)=O)ccc1OC	4.28% (inactive)	–
O=C(O)CN(CCOCCOCCN(CC(=O)O)CC(=O)O)CC(=O)O	9.35% [at 0.597 µM] (inactive)	–
CC(=O)[C@]1(O)Cc2c(O)c3c(c(O)c2[C@@H](O[C@H]2C[C@H](N)[C@H](O)[C@H](C)O2)C1)C(=O)c1ccccc1C3=O	–	0.0944 µM (active)
CCN1CCC[C@H]1CNC(=O)c1c(O)c(Cl)cc(Cl)c1OC	7.97% (inactive)	–

Compound	activity change, negative = cytotoxicity	Potency
CCCN(CCC)C(=O)C(CCC(=O)O)NC(=O)c1ccccc1 (stereo unspecified)	9.27% (inactive)	–
CN1C[C@H](C(=O)N[C@]2(C)O[C@@]3(O)[C@@H]4CCCN4C(=O)[C@H](Cc4ccccc4)N3C2=O)C[C@@H]2c3cccc4[nH]cc(c34)C[C@H]21	-27.6% (inactive)	–
C[n+]1cc2c3c(ccc2c2ccc4cc5c(cc4c21)OCO5)OCO3	–	0.651 µM (active)
NC(N)=NC(=O)Cc1c(Cl)cccc1Cl	10.9% (inactive)	–
O=C(O)CN(CCN(CC(=O)O)CC(=O)O)CCN(CC(=O)O)CC(=O)O	6.28% [at 16.1 µM] (inactive)	–
CN=C(NC#N)NCCSCc1nc[nH]c1C	9.17% (inactive)	–
NC/C=C/C(=O)O	19.8% (inactive)	–
Cc1ccc(/C(=C\CN2CCCC2)c2ccccn2)cc1	-9.23% (inactive)	–
CCCN(CCC)CCc1cccc2c1CC(=O)N2	-15.7% (inactive)	–
NC(=O)c1ncn([C@@H]2O[C@H](CO)[C@@H](O)[C@H]2O)c1O	19.9% (inactive)	–
O=C(O)CP(=O)(O)O	18.5% (inactive)	–
CCN(CC)CC(=O)Nc1c(C)cccc1C	-9.59% (inactive)	–
NCCCNCCSP(=O)(O)O	7.98% [at 9.22 µM] (inactive)	–
Brc1c(NC2=NCCN2)ccc2nccnc12	-1.78% (inactive)	–
c1ccc2c(c1)CCCC2C1=NCCN1 (stereo unspecified)	2.56% (inactive)	–
